To fix the notation:
T1: RBFOX1 RRM RbFoxmut (Fox-RRM*) (Homo sapiens, UniProt Q9NWB1 109-208, R118D;E147R;N151S;E152T)
T1 sequence: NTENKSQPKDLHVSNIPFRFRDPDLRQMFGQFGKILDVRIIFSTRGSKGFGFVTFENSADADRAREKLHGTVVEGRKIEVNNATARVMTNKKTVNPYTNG

B1: UAGGGAC (DNA:RNA)
RNA: GGGAGACCGGAAUUCAGAUUGUCCUAGGGACUUAAAUCCCGUCGUAGCCACCA
DNA 1: CAATCTGAATTCCGGTCTCCC
DNA 2: TGGTGGCTACGACGGGATT
B2: CCCCAGG (DNA:RNA)
RNA: GGGAGACCGGAAUUCAGAUUGUCCCCCCAGGUUAAAUCCCGUCGUAGCCACCA
DNA 1: CAATCTGAATTCCGGTCTCCC
DNA 2: TGGTGGCTACGACGGGATT
B3: GAGGAGG (DNA:RNA)
RNA: B2 RNA with C25G, C26A, C27G, C28G
DNA 1: CAATCTGAATTCCGGTCTCCC
DNA 2: TGGTGGCTACGACGGGATT
B4: ACCGAGG (DNA:RNA)
RNA: B2 RNA with C25A, C28G
DNA 1: CAATCTGAATTCCGGTCTCCC
DNA 2: TGGTGGCTACGACGGGATT
B5: GAGGUUG (DNA:RNA)
RNA: B1 RNA with U25G, G29U, A30U, C31G
DNA 1: CAATCTGAATTCCGGTCTCCC
DNA 2: TGGTGGCTACGACGGGATT
B6: AGGGGGG (DNA:RNA)
RNA: B1 RNA with U25A, A26G, A30G, C31G
DNA 1: CAATCTGAATTCCGGTCTCCC
DNA 2: TGGTGGCTACGACGGGATT
B7: ACCAGGG (DNA:RNA)
RNA: B2 RNA with C25A, C28A, A29G
DNA 1: CAATCTGAATTCCGGTCTCCC
DNA 2: TGGTGGCTACGACGGGATT
B8: CAGGUUG (DNA:RNA)
RNA: B1 RNA with U25C, G29U, A30U, C31G
DNA 1: CAATCTGAATTCCGGTCTCCC
DNA 2: TGGTGGCTACGACGGGATT
B9: AGGGUUG (DNA:RNA)
RNA: B1 RNA with U25A, A26G, G29U, A30U, C31G
DNA 1: CAATCTGAATTCCGGTCTCCC
DNA 2: TGGTGGCTACGACGGGATT
B10: CACCAGG (DNA:RNA)
RNA: B2 RNA with C26A
DNA 1: CAATCTGAATTCCGGTCTCCC
DNA 2: TGGTGGCTACGACGGGATT

Numbering of substitutions follows the chain as printed; changes in the protein carry UniProt numbers. Whole data set: some 16,000 sequences, median “ka relative to ugcaugu” near 0.096, cut for the highest 2% near 0.35. The entries come from a sample that favours the highest values as a whole.

From publication PMC9911399, “Two distinct binding modes provide the RNA-binding protein RbFox with extraordinary sequence specificity” come the findings set out here.

In the assay the target is T1, RBFOX1 RRM RbFoxmut (Fox-RRM*). In words: EMSA; HiTS-Eq, 1 nM pool, 10 min; buffer printed only for the single-RNA assays: 10 mM Tris pH 7.5, 150 mM NaCl, 3.4 mM EDTA, 0.001% NP-40, 30 C. The note with it: tags: His6 N-terminal (pET28a); label: 5' 32P. An outline of the steps: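 Purified RbFox RRM, wild type or mutant, was incubated for 10 min in 50 µL with 1 nM of a 5′-radiolabelled RNA pool carrying 7 randomized nucleotides, whose flanks were annealed to DNA oligonucleotides, over a series of increasing protein concentrations. Unbound RNA was resolved on 8% native PAGE, cut out, reverse-transcribed, barcoded by PCR and sequenced on an Illumina HiSeq 2500. Relative association constants were derived from changes in read counts for each RNA species versus the control reaction and normalised to the cognate motif.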
As for B1, the binding signal is 0.0789 KA relative to UGCAUGU.

For B2, the binding signal was 0.0949 KA relative to UGCAUGU.

Turning to B3, the binding signal was 0.0833 KA relative to UGCAUGU.

Consider B4, for which the binding signal was 0.0689 KA relative to UGCAUGU.

Regarding B5, the binding signal is 0.552 KA relative to UGCAUGU.

On to B6, for which the binding signal was 0.104 KA relative to UGCAUGU.

As for B7, the binding signal is 0.0771 KA relative to UGCAUGU.

In the case of B8, the binding signal is 0.371 KA relative to UGCAUGU.

For the molecule B9, the binding signal was 0.578 KA relative to UGCAUGU.

Turning to B10, the binding signal is 0.0996 KA relative to UGCAUGU.
